From publication PMC5540273 (PLoS ONE, 2017)
“And” between values parts separate entries of the source, which are not always exact repeats. Equal entries are not always repeated.

Each molecule was assayed on MKNK1. Conditions: concentration: 1 μM, replicates: in singlicate; n = 1.
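Further: KINOMEscan kinase panel screen.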

| Structure (SMILES) | %Inh [%] |
| --- | --- |
| COc1ccc(Nc2nccc(N3CCC(NC(=O)Nc4cccc(C(C)=O)c4)C3)n2)cc1 (centres unmarked) [GSK1379731] | 0 |
| Fc1ccc(-c2nn3c(OCC(F)(F)F)cccc3c2-c2ccncc2)cc1 [GW514784] | 0 |
| Cc1cn2c(=O)cc(N3CCOCC3)nc2n1Cc1cccc(Cl)c1Cl [GSK2334006] | 2 |
| Fc1ccc(-c2ncn(CCCN3CCOCC3)c2-c2cccnc2)cc1 [SB-211743] | 0 |
| C[C@@H](Oc1cc(-n2cnc3ccc(NC(=O)NC(C)(C)C)cc32)sc1C(N)=O)c1ccccc1Cl [GSK346294] | 0 |
| Cc1ccc(C(=O)NCC(N)=O)cc1-n1c(C)cc(OCc2ccc(F)cc2F)c(Br)c1=O | 0 |
| c1ccc(-c2n[nH]cc2-c2ccnc3ccccc23)nc1 [GW271431] | 6 |
| O=C1Cc2cc(Nc3nc(NCc4cccc(S(=O)(=O)C(F)(F)F)c4)ncc3C(F)(F)F)ccc2N1 | 0 |
| NCC(NC(=O)c1cc(-c2cn[nH]c2)c(-c2ccnc3[nH]ccc23)s1)c1ccccc1.O=C(O)C(F)(F)F.O=C(O)C(F)(F)F (centres unmarked) [GSK1325775] | 63 |
| COc1ccc(Nc2nccc(N3CCC(NC(=O)Nc4cc(C)ccc4C)C3)n2)cc1 (centres unmarked) [GSK1379741] | 0 |
| CC(C)Oc1ccc2c(-c3ccnc(Nc4ccc(N5CCN(C)CC5)cc4)n3)cnn2n1 [GW696155] | 37 |
| O=C(c1ccc(-c2cc(-c3c[nH]nc3-c3ccccn3)ccn2)cc1)N1CCOCC1 [GW812171] | 0 |
| CN(C(=O)c1ccc(-c2cc(-c3c[nH]nc3-c3ccccn3)ccn2)cc1)C1CCOCC1 [GW810083] | 0 |
| O=C(Nc1cccc(-c2nn3ncccc3c2-c2ccnc(Nc3cccc(C(F)(F)F)c3)n2)c1)c1c(F)cccc1F [GSK299495] | 0 |
| Cl.Oc1cccc(Nc2ccnc3cc(-c4ccncc4)ccc23)c1 [GW494601] | 0 |
| O=c1cc(N2CCOCC2)nc2n(Cc3cccc(F)c3)ccn12 [GSK2297430] | 0 |
| COc1ccc(CNC(=O)NC2CCN(c3ccnc(Nc4ccc(OC)cc4)n3)C2)cc1 (centres unmarked) [GSK1379727] | 0 |

| Structure (SMILES) | %Inh [%] |
| --- | --- |
| CCc1nc(-c2cccc(C)c2)c(-c2ccnc(NCc3ccccc3)c2)s1 | 1 |
| CCc1ccnc(/C=C/c2n[nH]c3cc(Sc4ccccc4C(=O)NC)ccc23)c1 | 0 |
| Cc1nnc(-c2ccc(C)c(-c3ccc(C(=O)Nc4ccc(NS(C)(=O)=O)cc4)cc3)c2)o1 [GW702865] | 0 |
| Cc1nnc(-c2ccc3ncc(-c4ccc(S(C)=O)cc4)n3c2)o1 (centres unmarked) | 0 |
| CC(=O)Nc1ccc(COc2ccc(Nc3ccnc4cc(-c5ccccn5)ccc34)cc2)cc1.Cl [GW440148] | 0 |
| CCn1cnc2c(N)ncnc21 [GW345098] | 0 |
| Cc1nnc(-c2ccc3occ(-c4ccc(C(C)O)cc4)c3c2)o1 (centres unmarked) | 16 |
| O=c1cc(N2CCOCC2)nc2n(Cc3cccc(Cl)c3Cl)c(C3CC3)nn12 [GSK2358994] | 0 |
| O=C(NCCCN1CCOCC1)c1cccc(Nc2nccc(Nc3ccc(Oc4ccccc4)cc3)n2)c1 [GW663929] | 0 |
| [2H]C([2H])(c1cccc(C(F)(F)F)c1C)n1ccn2c(=O)nc(N3CCOCC3)cc12 [GSK2336394] | 3 |
| NS(=O)(=O)CCc1cccc(Nc2nccc(-c3c(-c4cccc(NC(=O)c5c(F)cccc5F)c4)nn4ccccc34)n2)c1 [GSK336735] | 0 |
| Cl.Cl.Cl.Fc1ccc(-c2ncn(C3CCNCC3)c2-c2ccnc(Nc3ccccc3)n2)cc1 [SB-238039] | 0 |
| CN1c2ccc(NCc3ccc(F)cc3)cc2-c2c(cnn2C)S1(=O)=O | 0 |
| COCCNC(=O)c1ccc(-c2cc(C(=O)NC3CC3)cc(F)c2C)cc1 [GW868318] | 22 |
| N#Cc1ccc(-c2cc(-c3c[nH]nc3-c3ccccn3)ccn2)cc1 [GW693028] | 7 |
| O=C(NOCC1CC1)c1ccc(F)c(F)c1Nc1ccc(I)cc1Cl | 0 |

The molecules below were run on MKNK2. Conditions: concentration: 1 μM, replicates: in singlicate; 1 µM; n = 1.

| Structure (SMILES) | %Inh |
| --- | --- |
| CC(C)(CN)c1nc(-c2ccc(Cl)c(O)c2)c(-c2ccncc2)[nH]1.O=C(O)C(F)(F)F [SB-477794] | 9% and 0% |
| NCCNS(=O)(=O)c1ccc(-c2ccnc3[nH]ccc23)cc1 [GSK977617] | 97% and 94.8% |
| Cl.Cl.Cl.Fc1ccc(-c2ncn(C3CCNCC3)c2-c2ccnc(Nc3ccccc3)n2)cc1 [SB-238039] | 0% and 29% |

Same assay, conditions: concentration: 1 μM, replicates: in singlicate; n = 1

| Structure (SMILES) | %Inh [%] |
| --- | --- |
| COc1ccc(Nc2nccc(N3CCC(NC(=O)Nc4cccc(C(C)=O)c4)C3)n2)cc1 (centres unmarked) [GSK1379731] | 4 |
| Fc1ccc(-c2nn3c(OCC(F)(F)F)cccc3c2-c2ccncc2)cc1 [GW514784] | 0 |
| Cc1cn2c(=O)cc(N3CCOCC3)nc2n1Cc1cccc(Cl)c1Cl [GSK2334006] | 10 |
| Fc1ccc(-c2ncn(CCCN3CCOCC3)c2-c2cccnc2)cc1 [SB-211743] | 0 |
| C[C@@H](Oc1cc(-n2cnc3ccc(NC(=O)NC(C)(C)C)cc32)sc1C(N)=O)c1ccccc1Cl [GSK346294] | 0 |
| Cc1ccc(C(=O)NCC(N)=O)cc1-n1c(C)cc(OCc2ccc(F)cc2F)c(Br)c1=O | 0 |
| c1ccc(-c2n[nH]cc2-c2ccnc3ccccc23)nc1 [GW271431] | 7 |
| O=C1Cc2cc(Nc3nc(NCc4cccc(S(=O)(=O)C(F)(F)F)c4)ncc3C(F)(F)F)ccc2N1 | 0 |
| NCC(NC(=O)c1cc(-c2cn[nH]c2)c(-c2ccnc3[nH]ccc23)s1)c1ccccc1.O=C(O)C(F)(F)F.O=C(O)C(F)(F)F (centres unmarked) [GSK1325775] | 94.2 |
| COc1ccc(Nc2nccc(N3CCC(NC(=O)Nc4cc(C)ccc4C)C3)n2)cc1 (centres unmarked) [GSK1379741] | 5 |
| CC(C)Oc1ccc2c(-c3ccnc(Nc4ccc(N5CCN(C)CC5)cc4)n3)cnn2n1 [GW696155] | 84 |
| O=C(c1ccc(-c2cc(-c3c[nH]nc3-c3ccccn3)ccn2)cc1)N1CCOCC1 [GW812171] | 0 |
| CN(C(=O)c1ccc(-c2cc(-c3c[nH]nc3-c3ccccn3)ccn2)cc1)C1CCOCC1 [GW810083] | 37 |
| O=C(Nc1cccc(-c2nn3ncccc3c2-c2ccnc(Nc3cccc(C(F)(F)F)c3)n2)c1)c1c(F)cccc1F [GSK299495] | 24 |
| Cl.Oc1cccc(Nc2ccnc3cc(-c4ccncc4)ccc23)c1 [GW494601] | 21 |
| O=c1cc(N2CCOCC2)nc2n(Cc3cccc(F)c3)ccn12 [GSK2297430] | 10 |

| Structure (SMILES) | %Inh [%] |
| --- | --- |
| COc1ccc(CNC(=O)NC2CCN(c3ccnc(Nc4ccc(OC)cc4)n3)C2)cc1 (centres unmarked) [GSK1379727] | 0 |
| CCc1nc(-c2cccc(C)c2)c(-c2ccnc(NCc3ccccc3)c2)s1 | 0 |
| CCc1ccnc(/C=C/c2n[nH]c3cc(Sc4ccccc4C(=O)NC)ccc23)c1 | 0 |
| Cc1nnc(-c2ccc(C)c(-c3ccc(C(=O)Nc4ccc(NS(C)(=O)=O)cc4)cc3)c2)o1 [GW702865] | 0 |
| Cc1nnc(-c2ccc3ncc(-c4ccc(S(C)=O)cc4)n3c2)o1 (centres unmarked) | 35 |
| CC(=O)Nc1ccc(COc2ccc(Nc3ccnc4cc(-c5ccccn5)ccc34)cc2)cc1.Cl [GW440148] | 6 |
| CCn1cnc2c(N)ncnc21 [GW345098] | 0 |
| Cc1nnc(-c2ccc3occ(-c4ccc(C(C)O)cc4)c3c2)o1 (centres unmarked) | 0 |
| O=c1cc(N2CCOCC2)nc2n(Cc3cccc(Cl)c3Cl)c(C3CC3)nn12 [GSK2358994] | 0 |
| O=C(NCCCN1CCOCC1)c1cccc(Nc2nccc(Nc3ccc(Oc4ccccc4)cc3)n2)c1 [GW663929] | 29 |
| [2H]C([2H])(c1cccc(C(F)(F)F)c1C)n1ccn2c(=O)nc(N3CCOCC3)cc12 [GSK2336394] | 6 |
| NS(=O)(=O)CCc1cccc(Nc2nccc(-c3c(-c4cccc(NC(=O)c5c(F)cccc5F)c4)nn4ccccc34)n2)c1 [GSK336735] | 0 |
| CN1c2ccc(NCc3ccc(F)cc3)cc2-c2c(cnn2C)S1(=O)=O | 0 |
| COCCNC(=O)c1ccc(-c2cc(C(=O)NC3CC3)cc(F)c2C)cc1 [GW868318] | 25 |
| N#Cc1ccc(-c2cc(-c3c[nH]nc3-c3ccccn3)ccn2)cc1 [GW693028] | 14 |
| O=C(NOCC1CC1)c1ccc(F)c(F)c1Nc1ccc(I)cc1Cl | 0 |
